CHO-K1 Ca PAM = counter-screen for M1 PAMs: effect in parental CHO-K1 cells; hit rate 0.02% among 360,000; ATP EC20, Fluo-8 calcium fluorescence; 0% at ATP EC20, 100% at ATP max; AID 602247; activation, % at 3 µM;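 active means activation above the run cutoff, the mean activation of all test compounds plus 3 SD, cut at about 40% in these data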;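 further: peak over basal fluorescence ratio in a 140 s read after ATP addition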
CHRM1 agonist = activates human CHRM1 receptor | CHO-K1 hM1, Fluo-8 calcium fluorescence, agonist mode; 0% DMSO, 100% acetylcholine EC100 | hit rate 0.33% among 360,000 | AID 588814 | P11229 | activation, % at 3 µM;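 active means activation above the run's mean compound activation plus 3 SD, cut at about 16% in these data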;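 further: peak over basal fluorescence ratio within a 140 s kinetic read after compound addition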
Target sequence (P11229 whole entry, looked up): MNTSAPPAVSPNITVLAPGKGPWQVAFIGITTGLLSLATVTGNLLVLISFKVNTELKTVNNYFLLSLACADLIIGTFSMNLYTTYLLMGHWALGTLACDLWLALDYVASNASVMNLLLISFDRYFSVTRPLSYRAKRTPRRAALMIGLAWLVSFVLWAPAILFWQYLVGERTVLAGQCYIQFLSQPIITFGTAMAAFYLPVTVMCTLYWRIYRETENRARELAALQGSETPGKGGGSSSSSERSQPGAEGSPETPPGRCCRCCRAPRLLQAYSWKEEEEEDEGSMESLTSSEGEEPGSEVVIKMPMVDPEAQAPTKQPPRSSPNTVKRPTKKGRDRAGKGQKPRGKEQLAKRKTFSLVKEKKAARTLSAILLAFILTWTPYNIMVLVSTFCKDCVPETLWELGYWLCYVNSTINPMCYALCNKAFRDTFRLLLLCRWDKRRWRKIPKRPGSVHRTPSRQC
M1 ag parental = nonselective activator or artifact in parental CHO-K1 cells. AID 602248. hit rate 0.48% among 360,000. activation, % at 3 µM. Fluo-8 calcium fluorescence; scaled to maximal ATP response, vehicle zero; in the data active means activation above about 15%;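 further: untransfected CHO-K1 host cells lacking M1 receptor as counterscreen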
M1 antag = antagonists of human M1 muscarinic receptor. hit rate 1.3% among 360,000. AID 588852. P11229. CHO-K1 hM1, Fluo-8 calcium fluorescence, ACh EC80 antagonist. inhibition, % at 3 µM;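 active means percent inhibition above its own plate's cutoff, namely the mean of that plate's compound wells plus 3 SD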;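 further: peak over basal fluorescence ratio during 140 s after agonist addition; 0% = ACh EC80 plus DMSO and 100% = DMSO alone without agonist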
CHRM1 PAM = human CHRM1 positive allosteric modulation. P11229. CHO-K1 hM1, Fluo-8 calcium fluorescence, ACh EC20; 0% = ACh EC20, 100% = maximal ACh. activation, % at 3 µM. hit rate 0.088% among 360,000. AID 588819; in the data active means activation above about 19%, passing the limit was not always enough
CHO-K1 Ca antag = nonselective inhibitor or artifact in parental CHO-K1 cells; ATP-induced calcium, Fluo-8 fluorescence; AID 602250; hit rate 0.6% among 360,000; inhibition, % at 3 µM;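 active means inhibition above a per-plate cutoff, the plate's mean sample inhibition plus 3 SD, cut at about 24% in these data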;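 further: 0% = DMSO plus EC80 ATP and 100% = DMSO alone without ATP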
Numbers without * were called inactive; / = no result given. A selection: hits, their analogues and other compounds. The true share with any hit is near 2.4%.

SMILES | CHO-K1 Ca PAM | CHRM1 agonist | M1 ag parental | M1 antag | CHRM1 PAM | CHO-K1 Ca antag
OC(c1cc(C(F)(F)F)nc2c(C(F)(F)F)cccc12)C1CCCCN1 (stereo not drawn) | -2.5 | -1.5 | 1.8 | -19.8 | 5.1 | 19.7
COc1ccc(N2CCN(C(=O)Cn3nnc(-c4ccc(OC)c(OC)c4)n3)CC2)cc1 | -5.0 | -0.8 | 0.3 | -3.8 | 0.9 | -11.2
CCOC(=O)c1sc(=S)n(-c2ccccc2)c1SC | 17.0 | -7.3 | 0.4 | 51.3* | -25.1 | -8.7
CCCCN(C)C1=CC2=CC(=C(C#N)C#N)CCC2CC1 (stereo not drawn) | -17.0 | 670.1* | 577.9* | 101.3* | -27.8 | 92.4*
CC/C(=N\NC(=O)Nc1ccccc1)c1ccccc1 | 1.9 | -1.8 | 0.6 | 8.6 | 2.8 | 33.6*
Cc1ccc(OCC(=O)NNC(=S)NC(=O)C2CC2)c(C)c1 | -17.1 | 1.1 | 5.1 | -0.3 | 3.1 | 1.7
CCCc1cc(=O)oc2cc(OCC(=O)Nc3ccc(S(N)(=O)=O)cc3)ccc12 | 13.5 | 1.4 | -0.2 | -2.6 | 11.4 | -6.9
Cc1ccccc1C(=O)NC1CC2CCCC(C1)N2CC(C)C (stereo not drawn) | -0.9 | -8.9 | 0.2 | 66.4* | -27.7 | -3.7
Cc1cccc(S(=O)(=O)NC(=O)C2(C)CCN2C(=O)c2cccc(F)c2)c1 (stereo not drawn) | 15.3 | -2.2 | 0.2 | 2.8 | -1.1 | -4.7
Cc1cc(C)cc(NS(=O)(=O)c2cc(Br)cnc2N)c1 | 27.6 | -3.4 | 2.5 | -3.4 | 0.0 | -25.5
CCN(CC(=O)Nc1c(F)cccc1F)C(=O)c1cc(-c2cccs2)nn1-c1ccccc1 | -12.1 | -1.1 | 6.9 | 36.2* | -16.9 | 7.3
Cc1cc(C(=O)Nc2cccc3c2O[C@H](CN(C)CC2CC2)[C@@H](C)CN([C@H](C)CO)C3=O)n(C)n1 | 56.1* | 5.1 | 9.9 | -5.8 | 6.8 | -28.1
C[C@H](CO)N1C[C@H](C)[C@@H](CN(C)S(=O)(=O)c2ccccc2)Oc2ccc(NC(=O)Cn3cnnn3)cc2C1=O | 14.7 | -10.5 | 0.7 | 33.9* | -28.4 | -16.9
CC(=O)C1=C(C)OC(N)=C(C#N)C1c1cc2cc(C)c(C)cc2nc1Cl (stereo not drawn) | -6.2 | -2.5 | -0.4 | 0.8 | 9.8 | 13.2
COc1ccc(N2CC(NC(=O)Nc3ccccc3)CC2=O)cc1 (stereo not drawn) | 1.2 | 2.4 | 15.3* | 1.4 | 1.8 | 10.8
CC(=O)c1cccc(OCc2cc(C(=O)N3C[C@@H](C)O[C@@H](C)C3)no2)c1 | 9.5 | -0.8 | 1.3 | -1.3 | -2.3 | 59.0*
O=C(CN1C(=O)NC2(CCCC2)C1=O)Nc1ccccc1N1CCCC1 | 14.2 | -1.5 | 2.1 | -15.2 | 11.9 | -13.1
O=c1c2ccc(F)cc2sn1-c1ccccc1 | 3.8 | 16.4* | 10.9 | -12.4 | -1.1 | -1.7
CC1CC(C)CN(CCOCCSc2ccccc2)C1 (stereo not drawn) | 9.5 | -6.9 | 0.7 | 1.3 | -18.3 | 5.9
COc1cc(C(=O)NNC(=O)COc2cccc(F)c2)ccc1OCC(=O)N1CCOCC1 | -5.4 | -1.6 | -0.6 | -3.7 | 3.9 | -2.8
C[C@@H]1CN([C@@H](C)CO)C(=O)c2cc(Br)cnc2O[C@H]1CN(C)C(=O)CCN1CCCCC1 | -10.5 | -10.8 | 0.3 | 8.9 | -10.4 | 6.7
CCC(Cc1ccccc1)NC(=O)c1ccc2nc(N3CCOCC3)sc2c1 (stereo not drawn) | 8.8 | -4.1 | 1.1 | -4.9 | -1.0 | 0.2
C1=CN2CCC1C(c1ccccc1)C2 (stereo not drawn) | 2.0 | 49.5* | -0.4 | 73.1* | -13.6 | 6.9
O=C(/C=C/c1ccccc1)c1ccc2c(c1)OCO2 | 16.3 | -2.0 | 0.5 | -4.2 | 16.9 | -3.7
COc1ccc(/C=N/OCC(=O)NCc2cccs2)c(OC)c1 | 1.4 | -8.3 | -0.3 | 2.7 | 35.9* | -2.9
CCN(CC)C(=O)N1c2ccccc2Sc2ccccc21 | 3.1 | -7.5 | -0.2 | -7.4 | 1.9 | -13.6
Cc1ccn2c(=O)c(NC(=O)COc3ccccc3)c(C)nc2c1 | -3.2 | -0.7 | 0.4 | -14.6 | 12.7 | 19.6
Cc1cccnc1C(NC(=O)C1CCN(Cc2ccccc2)CC1)c1ccc(F)cc1 (stereo not drawn) | 20.8 | -3.2 | 0.4 | -7.0 | 0.4 | -11.6
CC1(C)CC(=O)c2c(O)cc(OCc3ccc(Br)cc3)cc2O1 | 27.0 | -7.0 | 1.9 | -3.0 | 0.5 | -19.8

Source: PubChem (The Scripps Research Institute Molecular Screening Center)
